# A selection: hits, their analogues and other compounds. The true share with any hit is near 7.9%.
# Marburg entry inh = blocks Marburg virus binding to or entry into cells. Marburg virus pseudotyped entry inhibition, cell reporter. Potency, µM (titrated, usually from 37.8 µM), for inactives: at the highest dose activity change, negative = inhibition, most hits filed as inhibitors. 300,000 compounds, 1.8% hits; calls by dose curve; tested in HEK293 cells; also: potency is read from the fitted curve at half-maximal effect
# Lassa entry inh = blocks Lassa virus binding to or entry into cells; Potency, µM (titrated, usually from 37.9 µM), for inactives: at the highest dose activity change, negative = inhibition, actives largely listed as inhibitors; 300,000 compounds, 1.2% hits; Lassa virus pseudotype entry inhibition, cell reporter; AID 540256; calls by dose curve; tested in HEK293 cells; also: potency is read from the fitted curve at half-maximal effect; nearly all actives have a fitted effect of over 50% in size
# FMDV antiviral = antivirals against foot and mouth disease virus; AID 1159524; FMDV antiviral cell-based qHTS; 410,000 compounds, 1.2% hits; Potency, µM (top dose mostly 57.9 µM), inactives show at the highest dose activity change, negative = inhibition, actives largely listed as inhibitors; calls by dose curve; tested in HEK293T cells; also: read-out not given here; potency is read from the fitted curve at half-maximal effect; nearly all actives have a fitted effect of over 45% in size
# HCMV antiviral = human cytomegalovirus inhibition. HFF cells, HCMV-luciferase reporter, 72 h; stronger effect = lower value. activity change, negative = inhibition, % at 57.5 µM. 410,000 compounds, 4.5% hits; in the data active = activity change below about -60%; inconclusive = no clear call, values can overlap the other calls; inactive = above about -39%
#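 Human foreskin fibroblasts infected with luciferase-reporter HCMV at MOI 1 PFU/cell, compounds at two doses. Luciferase measured 72 h post infection; normalized to buffer-only basal and Salinomycin (10uM) controls.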
# HCV inhibitor = blocks hepatitis C virus; Huh7.5.1 HCVcc-Cre infection, luciferase reporter, 44 h; Potency, µM (highest dose often 41.8 µM), for the others: at the top dose activity change, negative = inhibition, hits mostly inhibitors; 340,000 compounds, 3.4% hits; active = well fitted inhibition curve with a large enough effect; inconclusive = small, poorly fitted or top-dose-only effect, or another doubt; inactive = no such curve, though single readings can be large or run the other way; also: potency is read from the fitted curve at half-maximal effect
#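 A cell-based infection assay in which seeded cells (1,000 per well) receive test compound after 4 h, are inoculated with HCVcc-Cre at approximately 0.5 moi, and are incubated 44 h before luminescence detection.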
# * marks the source's active call; other numbers are inactive results; ? = inconclusive; · = not tested or not shown; ! = a repeat was not active; [ ] = dose if it differs, or a comment. % is scaled to controls: 0 for no effect and ±100 for the full control effect.
SMILES,Marburg entry inh,Lassa entry inh,FMDV antiviral,HCMV antiviral,HCV inhibitor
COc1ccccc1CN1CCOc2ccc(C(C)(O)COc3ccccc3)cc2C1 (stereo unspecified),·,·,-6.1%,·,·
CCCCNc1ccc(S(=O)(=O)c2cccc([N+](=O)[O-])c2)cc1[N+](=O)[O-],4.4%,-4.5%,-16.9%,-31.8,0.1%
CN(CC(=O)Nc1cc(S(=O)(=O)N2CCCC2)ccc1Cl)Cc1ccc2c(c1)OCO2,·,·,-20.3%,?,6.31µM*
COc1ccc(CNC(=O)C(c2ccc(C)cc2)N(Cc2cccs2)C(=O)c2ccc3c(c2)OCCO3)cc1 (stereo unspecified),11.6µM*,?,?,?,11.2µM*
CN1C(=O)C(=Cc2cccnc2)C(=O)N(C)C1=O,15.2%,23.0%,0.0%,34.9,19.8%
O=C(c1ccc(Cl)cc1)N(c1ccccn1)C1CCCCC1,9.4%[46.1 µM],-1.6%,-12.9%,78.0,10.0%
CC(C)(Oc1ccc(Cl)cc1)C(=O)Nc1ccc2oc(=O)ccc2c1,-9.7%,-2.2%,-22.1%,-65.7*,·
c1ccc(Nc2nc(Nc3ccccc3)nc(N3CCNCC3)n2)cc1,6.31µM*,-17.7%[46.1 µM],-8.2%,29.1,-26.0%
CCn1ccnc1CN(C)Cc1cn(-c2cccc(C)c2)nc1-c1cccc(F)c1,·,·,0.0%,-38.2,3.55µM*
CCCCc1nn2c(=O)cc(COC(=O)c3ccc(NC(=O)c4ccccc4Cl)cc3)nc2s1,·,-1.4%[46.1 µM],20.4%,-19.1,·
CC(/C=C/c1ccccc1)=N\Nc1ccccc1[N+](=O)[O-],?,-4.0%[46.1 µM],21.3%,-72.5*,-14.7%
O=C(Nc1ccccc1OC(F)F)c1ccn2ccnc2n1,·,·,·,9.3,·
CCOc1ccc(CCN2C(=S)N([C@@H](CC(C)C)CN3CCCC3CN3C(=S)NC[C@@H]3Cc3ccccc3)C[C@@H]2CC(C)C)cc1 (stereo partly specified),·,·,-0.1%,?,·
COc1cccc(NC(=O)N2CCc3nc(NCc4cccc(Oc5ccccc5)c4)ncc3C2)c1,·,·,-61.8%,?,·
CCCCOC(=O)Cn1nnc2sc(-c3ccccc3)cc2c1=O,24.2%[46.1 µM],13.8%[46.1 µM],-10.8%,11.1,·
COc1cccc(-c2cc3c(c(OC)c2)OCCN(Cc2cccn2-c2ccccn2)C3)c1,·,·,1.3%,·,·
Cc1cccc(-c2c3c(=O)n(C)c(=O)n(C)c3c3c(C)nc4ccccc4n23)c1,-4.2%[46.1 µM],18.5%[46.1 µM],?,12.0,·
COc1ccc(C2(C(=O)NCC3Cc4cccc(-c5nc(C)cnc5C)c4O3)CCCC2)cc1 (stereo unspecified),·,·,-8.6%,·,·
Cc1nn(Cc2ccc(Cl)cc2)c(C)c1NC(=O)Cn1nc([N+](=O)[O-])c(Cl)c1C,?,6.9%,-21.3%,100.7,3.16µM*
Cc1ccc2nc(NC(=O)c3ccco3)sc2c1,4.47µM*,1µM*,-79.5%,?,-2.2%
CCOC(=O)/C(=C\c1ccccc1)C(=O)c1cc(C(C)=O)c(Nc2ccccc2)s1,?,?,14.1µM*,-105.1*,7.08µM*
Cc1ccc(-n2ncc(C(=O)N3CCCCC3)c2C2CCN(C(=O)OC(C)(C)C)CC2)c(C)c1,·,?,-11.8%,-9.3,·
O=C(c1cccc(Oc2ccccc2)c1)N1CCN(c2ccccn2)CC1,?,?,-13.5%,-71.6*,?
O=C1COc2ccc(S(=O)(=O)CCC(=O)N3CCN(c4cccc(C(F)(F)F)c4)CC3)cc2N1,?,?,?,-67.9*,?
COc1cc(-c2noc(-c3ccc(N4CCN(C)CC4)c([N+](=O)[O-])c3)n2)cc(OC)c1OC,4.3%[46.1 µM],6.5%[46.1 µM],-11.3%,17.6,·
SMILES,Marburg entry inh,Lassa entry inh,FMDV antiviral,HCMV antiviral,HCV inhibitor
S=C(NCc1ccc(Cl)cc1)Nc1ccncc1,·,·,5.8%,?,6.31µM*
CCN1CCN(c2ncc3c(n2)CCN(CC(C)C)C3)CC1,·,-6.9%[46.1 µM],0.7%,-7.8,·
CC1CC2CCCC(O)=C2C(=O)O1 (stereo unspecified),·,·,-27.3%,-60.6*,11.3%
COc1ccc(Nc2c(-c3ccc(F)cc3)nc3nc(C)cc(C)n23)cc1,·,·,-7.1%,-66.8*,·
Cc1cccc(OCc2nc(C#N)c(NCc3ccc4c(c3)OCO4)o2)c1,-20.6%,4.4%,-9.9%,0.8,?
Cc1nn2c(CN(C(=O)COc3ccccc3)c3ccccc3)nnc2c2ccccc12,-4.8%,4.3%,-9.3%,-67.8*,14.6%
COc1cccc(CO[C@H]2C=C[C@@H](c3ccccc3)O[C@H]2COC(C)=O)c1,8.0%[14.2 µM],·,·,·,·
COCC(=O)NC1CC2CCC(C1)N2C(=S)Nc1ccccc1C(=O)OC (stereo unspecified),-1.7%[46.1 µM],-24.9%,-11.1%,-82.8*,3.5%
COc1cccc(OC)c1C(=O)Nc1ccc2c(c1)CCCN2S(=O)(=O)c1ccc(C)cc1,·,7.5%[46.1 µM],-12.8%,-64.2*!,?
CCOC(=O)C1CCN(c2c(C(=O)c3ccc(OCC)cc3)cnc3ccc(OC)cc23)CC1,?,·,?,-4.0,·
COCCNc1nc(NC(C)C)nc2ccsc12,·,·,-21.6%,0.8,·
CNc1ccccc1C(C)(C)c1cc(-c2cccc(OC)c2)no1,?,-27.3%[46.1 µM],?,-82.7*,?
CC(C)c1ccc(/C=C/C(=O)NCCCc2ccccc2)cc1,5.5%,8.6%,-8.7%,-39.6,3.4%
O=S(=O)(c1cccs1)N1CCN(CCOc2ccc(Cl)cc2)CC1,·,·,?,-81.8*,?
CCCc1cc(NC(=O)CCl)n(-c2ccccc2)n1,?,?,?,?,22.4µM*
CN1/C(=C/C(=O)CSc2ccccc2C(=O)O)C(C)(C)c2ccccc21,·,·,0.0%,20.3,12.4%
CC1(C)NC(=S)NC1=S,3.1%,13.4%,-21.4%,-99.6*,10.5%
COc1cc(O)c2c(=O)c(-c3ccc(O[C@@H]4O[C@H](CO)[C@@H](O)[C@H](O)[C@H]4O)cc3)coc2c1,10µM*,?,30.7%,66.7,-13.3%
COc1ccc(Cn2cccc(NC(=O)Nc3cccc(OC)c3)c2=O)cc1,·,·,?,0.0,14.1µM*
O=C(c1ccccc1)N1CC(=O)N2[C@H](CO)[C@@H](c3ccc(Br)cc3)[C@@H]2C1,·,·,·,-27.6,·
Cc1cccc(N2C(=O)C(Oc3ccc(Cl)cc3Cl)C2C(=O)O)c1C (stereo unspecified),0.6%,-0.4%,?,-9.9,32.3%
Cc1cc(C(=O)NC2CCCc3c2cnn3-c2ccccc2F)nc(C)n1 (stereo unspecified),?,?,-23.8%,-20.6,·
Cc1ccc(-c2noc(-c3cccnc3NCc3ccc(Cl)cc3)n2)cc1,24.7%[46.1 µM],-1.9%[46.1 µM],63.8%,8.9,·

# Bioassay records: PubChem BioAssay, National Center for Advancing Translational Sciences (NCATS)
